# Reference: PubChem BioAssay AID2284379 (EPA ToxCast)
# Results filed as inconclusive are left out. Calls of active or inactive are those of the source. The calls were made as follows: active = hit-call score of the fitted dose curve at least 0.9, where 1 is the maximum; inconclusive = response in the unintended direction; inactive = score below 0.9.
# Experiment: ATG_M_32_EcoTox2: Attagene TRANS-FACTORIAL EcoTox-2 HepG2 Assay for M32 Transcription Factor (Internal Marker)
# Description: ATG_EcoTox2 is a cell-based, multiplexed assay created by modifying the existing Attagene TRANS-FACTORIAL system to include a panel of nuclear receptors from some or all the following species: human (Homo sapiens), african clawed frog (Xenopus laevis), rainbow trout (Oncorhynchus mykiss), japanese medaka (Oryzias latipes), and zebrafish (Danio rerio). The ECOTOX2-FACTORIAL format uses HepG2, a human liver cell line, with measurements taken at 24 hours after chemical dosing in a 24-well plate. ATG_M_32_EcoTox2 is one of 29 assay components calculated in the ATG_EcoTox2 assay. It is designed to make measurements of mRNA induction, a form of inducible reporter, as detected with fluorescence intensity signals by Reverse transcription polymerase chain reaction (RT-PCR) and Capillary electrophoresis technology.The assay endpoint ATG_M_32_EcoTox2 was analyzed in the positive analysis fitting direction relative to DMSO as the negative control and baseline of activity. Using a type of inducible reporter, measures of mRNA for gain-of-signal activity can be used to understand the background control at the transcription factor-level as they relate to the gene. Furthermore, this assay endpoint can be referred to as a secondary readout, because this assay has produced multiple assay endpoints where this one serves a background control function. To generalize the intended target to other relatable targets, this assay endpoint is annotated to the background measurement intended target family, where the subfamily is internal marker.
# Human liver HepG2 cells are transiently transfected with multiple reporter transcription units (MRTUs) in 6-well plates using FuGene 6 reagent (Roche; 3 ml FuGene/1 mg DNA). The MRTU constructs are regulated by a cis-regulating element (promoter). Each RTU expresses a GAL4-UAS that regulates the transcription of a nearby target reporter gene sequence. A major difference between the CIS and TRANS system is that in CIS activities of endogenous TFs are measured, whereas the TRANS assay evaluates changes in activities of exogenous, chimeric NR-Gal4 proteins. […] At the end of 24 hour incubation, total RNA was isolated using TriZol reagent (Invitrogen). The isolated RNA is then reverse-transcribed using oligo(dT) primer and Mo-MLV reverse transcriptase (Invitrogen) with DNAse I (Ambion) treatment for 30 min. The one-tenth of the produced cDNA was amplified by PCR using Taq DNA polymerase (Invitrogen) and two reporter sequence-specific primers. The PCR products were fluorescently labeled by primer extension with 6-arboxyfluorescein (6-FAM) 5'-labeled reporter sequence-specific primer (2 min at 95 C, 20 s at 68 C and 10 min at 72 C) and these products were digested with 5U of HpaI (New England Biolabs) for 2h at 37 C. The fragments were purified using Qiaquick PCR columns (Qiagen), analyzed on an ABI 3130xL genetic analyzer (Applied Biosystems) with peak positions identified by using a set of X-rhodamine (ROX)-labeled MapMarker1000 molecular weight standards (BioVentures). The raw capillary electrophoresis data was processed using Attagraph software (Attagene).
row,SMILES,outcome
1,CCCCOCN(C(=O)CCl)c1c(CC)cccc1CC,inactive
2,O=P(Oc1ccccc1)(Oc1ccccc1)Oc1ccccc1,inactive
3,O=S(=O)(O)C(F)(F)C(F)(F)C(F)(F)C(F)(F)C(F)(F)C(F)(F)F,inactive
4,O=C(O)C(F)(F)C(F)(F)C(F)(F)C(F)(F)C(F)(F)C(F)(F)C(F)(F)F,inactive
5,[Cl][Sn]([c]1ccccc1)([c]1ccccc1)[c]1ccccc1,inactive
